Results filed as inconclusive are left out. Calls of active or inactive are those of the source. Unless noted, calls come from the whole dose curve; as a rule, active = well fitted curve in either direction with a large enough effect (not every such curve was filed as active); inconclusive = small, poorly fitted or top-dose-only effect, or another doubt; inactive = flat fitted curve, though single readings scatter.

Assay [1] addresses Lysosomal acid glucosylceramidase (Homo sapiens) (UniProt P04062). As to the kind of experiment: Glucocerebrosidase-p2 (AID 348; in the data active = potency below about 10 µM; note: potency is the fitted concentration of half-maximal effect). The settings on record: purified GBA, blue fluorogenic substrate, 40 min. The method, boiled down: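 Normal human glucocerebrosidase (0.2 nM) with blue fluorogenic substrate (80 uM final) in citrate/phosphate pH 5.9 with 10mM sodium taurocholate, 0.01% tween-20; 40 min RT, NaOH/glycine stop; fluorescence Ex 365/Em 440; AC50 from a titration from 0.6 nM upwards.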

The nature of assay [2]: AP1 Signaling Pathway (AID 357).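 Note: ME-180 reporter cells stimulated with EGF at its EC50 level; % is set by controls: 0 for no effect and ±100 for the full control effect.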 The following applies: ME-180 AP-1-bla reporter, EGF-induced, beta-lactamase ratio, 5 h; at 7.69 µM (top of the series) unless noted. The method, boiled down: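 First, ME-180 AP-1-bla cells were cultured overnight at 37 °C in low-serum Opti-MEM. Next, titrated compounds with EC50 EGF were incubated 5 hours. Finally, CCF4 was added for 2.5 hours and the 460/530 nm ratio recorded.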

In assay [3] the target is Cytochrome P450 1A2 (Homo sapiens) (UniProt P05177). Description: p450-cyp1a2 (AID 410; calls by dose curve; note: potency is the fitted concentration of half-maximal effect). The following applies: recombinant CYP1A2, luciferin-ME demethylation, luminescence; series mostly up to 57 µM. The gist of the method: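 Luminescent demethylation readout: Luciferin-ME (100uM, equal to Km) turned over by 20nM CYP1A2 for 60 min at room temperature after NADPH regeneration addition, following 10 min compound preincubation. Normalization used 57 uM furafylline as full inhibition.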

The nature of assay [4]: NFAT Signaling Pathway (AID 444).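 Note: carbachol stimulus at about its EC50 of 1 µM final; % is set by controls: 0 for no effect and ±100 for the full control effect.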 The settings on record: Jurkat NFAT-bla M1, carbachol, beta-lactamase ratio, 5 h; at 7.69 µM (top of the series) unless noted. The gist of the method: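 Jurkat cells with NFAT-driven β-lactamase reporter and co-expressed M1 receptor, stimulated with carbachol (final 1 uM, ~EC50), compound titration, 5 h at 37 °C. CCF4 loaded 1 h at RT; 460/530 nm ratio gave %activity and AC50.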

A short description of assay [5]: Stat Signaling Pathway (AID 446).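 Note: ME-180 cervical cancer cells given 40 pM IL-6 alongside compound; SIE-controlled beta-lactamase reporter measured as 460/530 nm FRET emission ratio; % is set by controls: 0 for no effect and ±100 for the full control effect.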 The following applies: ME-180 (cervical carcinoma) SIE beta-lactamase reporter, IL-6 stimulated, 5 h; at 7.69 µM (top of the series) unless noted. The gist of the method: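 Normalization used AC90 stimulation (300 pM IL-6) and AC90 inhibition (125 nM pan-JAK inhibitor at 40 pM IL-6). The underlying signal is SIE-driven beta-lactamase in ME-180 cells after 5 h IL-6 exposure with compound.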

The target in assay [6] is Glucocorticoid receptor (Homo sapiens) (UniProt P04150). Description: GR-GFP Redistribution (AID 450;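 active = compounds whose dose series gives a full or clear partial fitted curve of increased nuclear translocation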; note: potency is the fitted concentration of half-maximal effect). The settings on record: U2OS GR-GFP nuclear translocation, laser cytometry, 2 h.
Assay [7] has the same target. Description: GR-EFC Redistribution (AID 451; calls by dose curve; note: potency is the fitted concentration of half-maximal effect). The settings on record: CHO-K1 GR-EFC translocation, beta-gal luminescence, 2 h. The gist of the method:
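CHO-K1 cells expressing nuclear EA and GR-ED fragments of b-gal; compounds titrated up to 46 uM final, 2 h at 37 C. GR nuclear translocation read as complemented b-gal luminescence after 1 h RT detection.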

For assay [8], the target named is Mitogen-activated protein kinase 10 (Mus musculus) (UniProt Q61831). Description: JNK3 AlphaScreen Assay (AID 530).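 Note: kinase came from lysate of stimulated human HepG2 cells; signal reports phosphorylation of biotinylated GST-cJun 1-79 at Ser73 with 10 µM ATP; % is set by controls: 0 for no effect and ±100 for the full control effect.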 The settings on record: JNK3 lysate, c-Jun phosphorylation; series mostly up to 57.1 µM. The method, boiled down:
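Activity was read by AlphaScreen after JNK3-containing HepG2 lysate (cytokine pre-activated) phosphorylated biotinylated GST-cJun with 10 uM ATP at room temperature. Phospho-Ser73 cJun antibody with Protein-A acceptor beads provided detection.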
On the technique in general: In Alpha technology, singlet oxygen from a donor bead excites a nearby acceptor bead.

For assay [9], the target named is Cytochrome P450 3A4 (Homo sapiens) (UniProt P08684). Description: qHTS Assay for Inhibitors and Substrates of Cytochrome P450 3A4 (AID 884; active = well fitted curve in the direction sought with a large enough effect; an effect the other way counts as inactive or inconclusive; note: nearly all actives have a fitted effect of over 50% in size; note: potency is the fitted concentration of half-maximal effect). The settings on record: recombinant CYP3A4, Luciferin-PPXE luminescence; series mostly up to 57.1 µM. The gist of the method:
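Luminescent readout of luciferin produced by CYP3A4 (20 nM) dealkylation of Luciferin-PPXE, 25 uM (its KM). NADPH-driven reaction ran 60 min at RT after 10 min compound preincubation; data scaled to 57 uM ketoconazole as 100% inhibition.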

Assay [10] shares this target. As to the kind of experiment: qHTS Assay for Activators of Cytochrome P450 3A4 (AID 885; active = well fitted curve in the direction sought with a large enough effect; an effect the other way counts as inactive or inconclusive; note: nearly all actives have a fitted effect of over 65% in size). The settings on record: recombinant CYP3A4, Luciferin-PPXE luminescence, 60 min; series mostly up to 57.1 µM. The gist of the method:
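Human CYP3A4 dealkylates Luciferin-PPXE to luciferin, which luciferase detection converts to light. Substrate was at its KM (25uM), buffer 200mM KPO4, reaction 60 min at RT.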
(In general: In qHTS, concentration-response curves come from the screen itself.)

In assay [11] the target is Cytochrome P450 2C19 (Homo sapiens) (UniProt P33261). As to the kind of experiment: qHTS Assay for Inhibitors and Substrates of Cytochrome P450 2C19 (AID 899; active = well fitted curve in the direction sought with a large enough effect; an effect the other way counts as inactive or inconclusive; note: potency is the fitted concentration of half-maximal effect; nearly all actives have a fitted effect of over 60% in size). The settings on record: recombinant CYP2C19, luciferin-H EGE luminescence; series mostly up to 57.1 µM. The method, boiled down:
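Luminescent read-out of luciferin formed from Luciferin-H EGE (10uM, equal to KM). Enzyme 5nM in 50mM KPO4; compound added, 10 min at 37C, then NADPH regenerating system for 60 min at 37C. Full inhibition defined by 57uM ketoconazole.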

The nature of assay [12]: Confirmation and Secondary Assay for Modulators of Hemoglobin Beta Chain Splicing at IVS2 705 locus (AID 930; active = well fitted curve in the direction sought with a large enough effect; an effect the other way counts as inactive or inconclusive; note: % of control where 0% means no effect). The settings on record: HeLa EGFP-705 splicing reporter, GFP fluorescence, 48 h; series mostly up to 38.3 µM. The gist of the method: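 HeLa cells stably carrying EGFP interrupted by mutant beta-globin IVS2-705 intron (CMV-driven) were seeded at 500 cells/well, treated next day with compound for 2 days at 37C; corrected splicing restores EGFP, read as total peak GFP intensity per well.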

Assay [13] is described as follows: qHTS Assay for Lipid Storage Modulators (AID 1519; calls by dose curve). The following applies: Drosophila S3 cells, BODIPY lipid droplet/cell ratio, laser cytometry, cells loaded with oleic acid; for activity change, negative = inhibition: at 57.5 µM (top of the series). The method, boiled down:
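Cells seeded at 5,000 per well were treated with compounds over a concentration series and loaded with oleic acid (400 uM, as added). Lipid droplet fluorescence (488 nm excitation, 500-530 nm channel) was read by laser-scanning cytometry and normalized to 20 uM Triacsin C.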

Assay [14] has as its target 3',5'-cyclic-AMP phosphodiesterase 4B (Homo sapiens) (UniProt Q07343). As to the kind of experiment: qHTS Assay for Inhibitors of PDE-IV (AID 607; active = well fitted activation curve with a large enough effect in the main read-out, with a control signal flat, not every such curve was filed as active; note: % of control where 0% means no effect). The following applies: HEK293 ACTOne CNG channel cells, membrane potential fluorescence; series mostly up to 22.9 µM. The method, boiled down: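 HEK293 ACTOne cells with CNG channel (1000/well), endogenous PDE4; membrane potential dye, compounds up to 22.9 uM final. Fluorescence Ex 535/Em 590; RO 20-1724 (100 uM final) as reference.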

Assay [15] is described as follows: Confirmation and Secondary Assay for Modulators of Hemoglobin Beta Chain Splicing at IVS2 654 locus (AID 910; active = well fitted curve in the direction sought with a large enough effect; an effect the other way counts as inactive or inconclusive;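 note: HeLa cells stably carrying EGFP split by mutant beta-globin IVS2-654 intron; % of control where 0% means no effect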). The settings on record: HeLa EGFP-654 splicing reporter, GFP fluorescence, 48 h; series mostly up to 38.3 µM. The method, boiled down:
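HeLa cells stably expressing EGFP interrupted by β-globin IVS2-654 intron, seeded overnight in Opti-MEM/2% FCS, then treated 2 days at 37 °C. Restored splicing read as total peak GFP intensity per well by laser scanning cytometry (488 nm excitation, 500–520 nm emission); 500 nM antisense PNA as control.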

Where [16] appears, read: measured here: cell count channel max response.
Where [17] appears, read: measured here: lipid channel max response.

Chain of Glucocorticoid receptor (Homo sapiens) (P04150 whole entry, looked up): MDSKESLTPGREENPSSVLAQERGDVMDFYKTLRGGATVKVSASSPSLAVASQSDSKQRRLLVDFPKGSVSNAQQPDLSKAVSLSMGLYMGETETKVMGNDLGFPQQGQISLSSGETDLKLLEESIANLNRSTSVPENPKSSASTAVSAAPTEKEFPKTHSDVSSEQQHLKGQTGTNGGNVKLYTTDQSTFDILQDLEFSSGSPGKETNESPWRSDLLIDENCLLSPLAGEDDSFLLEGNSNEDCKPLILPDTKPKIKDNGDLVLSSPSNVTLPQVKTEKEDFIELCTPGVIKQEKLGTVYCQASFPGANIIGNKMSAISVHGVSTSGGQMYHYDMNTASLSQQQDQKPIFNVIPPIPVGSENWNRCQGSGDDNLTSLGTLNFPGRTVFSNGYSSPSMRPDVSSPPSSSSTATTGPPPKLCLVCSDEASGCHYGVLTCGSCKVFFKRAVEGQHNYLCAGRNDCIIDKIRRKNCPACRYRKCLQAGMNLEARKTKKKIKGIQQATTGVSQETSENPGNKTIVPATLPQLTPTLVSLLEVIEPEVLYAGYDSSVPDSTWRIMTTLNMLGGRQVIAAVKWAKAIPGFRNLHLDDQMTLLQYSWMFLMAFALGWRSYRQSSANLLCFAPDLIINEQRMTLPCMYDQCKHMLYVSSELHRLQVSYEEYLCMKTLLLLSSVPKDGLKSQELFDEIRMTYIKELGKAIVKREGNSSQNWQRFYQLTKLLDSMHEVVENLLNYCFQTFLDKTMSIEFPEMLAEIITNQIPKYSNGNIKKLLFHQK
Chain of Lysosomal acid glucosylceramidase (Homo sapiens) (P04062 whole entry, looked up): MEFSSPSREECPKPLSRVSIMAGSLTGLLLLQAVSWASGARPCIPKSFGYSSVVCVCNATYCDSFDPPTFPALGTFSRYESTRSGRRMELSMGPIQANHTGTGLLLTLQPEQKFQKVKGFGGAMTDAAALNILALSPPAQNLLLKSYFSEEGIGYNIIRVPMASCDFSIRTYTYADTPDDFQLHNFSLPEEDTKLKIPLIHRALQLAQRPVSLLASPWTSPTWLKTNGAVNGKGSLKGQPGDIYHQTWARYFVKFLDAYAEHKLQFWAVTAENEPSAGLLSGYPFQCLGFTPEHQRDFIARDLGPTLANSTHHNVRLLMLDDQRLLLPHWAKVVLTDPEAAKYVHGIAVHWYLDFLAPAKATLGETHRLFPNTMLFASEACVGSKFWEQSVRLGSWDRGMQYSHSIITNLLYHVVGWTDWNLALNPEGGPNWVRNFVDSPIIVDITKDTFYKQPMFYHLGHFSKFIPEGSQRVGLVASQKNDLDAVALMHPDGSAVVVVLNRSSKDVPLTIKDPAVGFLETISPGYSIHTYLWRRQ
Chain of Cytochrome P450 2C19 (Homo sapiens) (P33261 whole entry, looked up): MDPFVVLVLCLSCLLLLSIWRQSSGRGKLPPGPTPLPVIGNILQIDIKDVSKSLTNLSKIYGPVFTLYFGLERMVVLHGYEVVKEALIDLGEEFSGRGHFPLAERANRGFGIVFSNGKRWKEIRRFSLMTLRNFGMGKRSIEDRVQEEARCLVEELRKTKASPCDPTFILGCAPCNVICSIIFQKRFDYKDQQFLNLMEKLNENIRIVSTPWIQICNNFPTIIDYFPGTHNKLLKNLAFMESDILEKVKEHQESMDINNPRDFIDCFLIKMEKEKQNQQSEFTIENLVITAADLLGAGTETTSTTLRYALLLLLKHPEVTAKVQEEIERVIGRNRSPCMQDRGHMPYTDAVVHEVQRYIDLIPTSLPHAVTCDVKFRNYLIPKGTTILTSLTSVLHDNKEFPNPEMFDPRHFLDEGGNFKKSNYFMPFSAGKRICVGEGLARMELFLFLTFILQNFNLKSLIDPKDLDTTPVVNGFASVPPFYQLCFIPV
Chain of 3',5'-cyclic-AMP phosphodiesterase 4B (Homo sapiens) (Q07343 whole entry, looked up): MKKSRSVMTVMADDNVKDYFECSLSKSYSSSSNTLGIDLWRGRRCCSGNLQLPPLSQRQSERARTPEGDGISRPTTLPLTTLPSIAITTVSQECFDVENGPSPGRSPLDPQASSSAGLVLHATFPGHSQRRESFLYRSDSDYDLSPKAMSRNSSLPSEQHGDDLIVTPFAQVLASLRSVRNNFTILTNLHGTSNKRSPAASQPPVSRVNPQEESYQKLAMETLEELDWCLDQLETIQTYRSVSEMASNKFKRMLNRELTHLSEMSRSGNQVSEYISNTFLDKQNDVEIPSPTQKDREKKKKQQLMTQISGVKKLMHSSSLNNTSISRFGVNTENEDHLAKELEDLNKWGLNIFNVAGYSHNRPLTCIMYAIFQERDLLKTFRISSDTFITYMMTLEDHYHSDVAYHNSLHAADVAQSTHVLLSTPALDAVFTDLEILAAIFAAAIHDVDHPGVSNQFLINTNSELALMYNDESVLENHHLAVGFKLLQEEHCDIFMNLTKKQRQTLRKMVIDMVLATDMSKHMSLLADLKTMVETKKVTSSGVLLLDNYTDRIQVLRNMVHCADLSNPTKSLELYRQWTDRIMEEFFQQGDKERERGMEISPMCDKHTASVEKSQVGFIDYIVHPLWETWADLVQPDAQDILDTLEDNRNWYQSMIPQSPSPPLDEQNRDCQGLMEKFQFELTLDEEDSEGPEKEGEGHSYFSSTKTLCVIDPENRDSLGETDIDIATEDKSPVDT
Chain of Cytochrome P450 3A4 (Homo sapiens) (P08684 whole entry, looked up): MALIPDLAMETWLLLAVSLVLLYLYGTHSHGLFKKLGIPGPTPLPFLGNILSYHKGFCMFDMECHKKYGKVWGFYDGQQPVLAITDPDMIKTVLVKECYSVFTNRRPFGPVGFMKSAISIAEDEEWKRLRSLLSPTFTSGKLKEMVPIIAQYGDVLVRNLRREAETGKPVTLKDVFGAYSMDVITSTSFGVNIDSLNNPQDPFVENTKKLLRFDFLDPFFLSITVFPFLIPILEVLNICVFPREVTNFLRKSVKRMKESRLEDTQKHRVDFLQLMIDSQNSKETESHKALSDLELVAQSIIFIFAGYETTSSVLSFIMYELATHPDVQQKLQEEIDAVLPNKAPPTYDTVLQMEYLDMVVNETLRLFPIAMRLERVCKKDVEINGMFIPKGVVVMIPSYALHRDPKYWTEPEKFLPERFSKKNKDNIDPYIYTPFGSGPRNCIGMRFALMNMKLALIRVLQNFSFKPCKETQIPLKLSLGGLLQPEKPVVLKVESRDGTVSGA
Chain of Cytochrome P450 1A2 (Homo sapiens) (P05177 whole entry, looked up): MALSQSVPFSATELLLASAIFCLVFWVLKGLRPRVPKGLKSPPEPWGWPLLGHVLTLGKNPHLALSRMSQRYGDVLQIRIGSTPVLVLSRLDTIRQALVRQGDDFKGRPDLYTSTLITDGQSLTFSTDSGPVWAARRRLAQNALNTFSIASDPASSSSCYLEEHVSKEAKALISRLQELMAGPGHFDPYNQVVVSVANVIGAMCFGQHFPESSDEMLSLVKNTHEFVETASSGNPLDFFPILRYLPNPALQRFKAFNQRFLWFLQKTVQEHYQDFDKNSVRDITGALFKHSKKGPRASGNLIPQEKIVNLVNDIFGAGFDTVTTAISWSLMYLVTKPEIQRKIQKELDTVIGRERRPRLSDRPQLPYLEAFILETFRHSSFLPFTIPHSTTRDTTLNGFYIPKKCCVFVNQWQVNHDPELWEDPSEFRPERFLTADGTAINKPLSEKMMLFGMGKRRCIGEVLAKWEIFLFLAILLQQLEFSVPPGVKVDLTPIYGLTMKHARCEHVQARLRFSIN

As for `Cc1cccc(CNc2nc(-c3cccc(NS(C)(=O)=O)c3)nc3ccccc23)c1`, the Potency in [1] is > 11.4 µM (inactive); in assay [3], 15.8 µM (active); in assay [6], > 46 µM (inactive); in [7], > 46 µM (inactive); in assay [9], 5.01 µM (active); in assay [11] it was 2.51 µM (active). For the same molecule, the values for the activity change, negative = inhibition in assay [2], in assay [4] and in [13] were -27.3% (inactive), -6.18% (inactive) and 1.31% (inactive), respectively. The activity, negative = inhibition in [5] is -23% (inactive). Besides, the Potency entry in assay [8] and in [10] was “inactive” each time. Besides, in assay [12], the molecule was called inactive. In addition, the values for the max response in [13] (setting [16]) and in assay [13] (setting [17]) were -11.9% and -11.1%, respectively.
As for `COCC(=O)N1CCC2(CCN(Cc3ccncc3)CC2)CC1`, the Potency in assay [1] was > 11.4 µM (inactive); in assay [3], 10 µM (active); in assay [7], > 46 µM (inactive); in assay [11] it was 0.0251 µM (active). Also, the activity change, negative = inhibition in assay [2] was 5.27% (inactive); in assay [4], -6.67% (inactive); in assay [13] it was 3.65% (inactive). The activity, negative = inhibition in assay [5] was 1.05% (inactive). In addition, the Potency result in [8], in assay [14] and in assay [10] was “inactive” throughout. Also, the max response amounted to 13.5% in assay [13] (setting [16]) and 19.1% in assay [13] (setting [17]).
`Cc1cccc(CNc2ncncc2-c2ccccc2C(F)(F)F)c1`: the Potency in [1] was > 11.4 µM (inactive); in assay [3], 12.6 µM (active); in [6], > 46 µM (inactive); in [7] it was > 46 µM (inactive); in assay [9] it was 0.0794 µM (active). Besides, the activity change, negative = inhibition is -9.35% (inactive) in assay [2], -6.75% (inactive) in assay [4] and 4.45% (inactive) in assay [13]. Besides, the activity, negative = inhibition in assay [5] was -0.642% (inactive). The Potency result in [8], in [10] and in assay [15] was “inactive” throughout. Besides, the result in assay [12] was inactive. The max response in assay [13] (setting [16]) is -2.27%; in assay [13] (setting [17]) it was 3.62%.
Regarding `CC(C)NC(=O)N1CCC2(CC1)CCN(C(=O)c1cnccn1)CC2`, the Potency in [1] is > 11.4 µM (inactive); in assay [7], > 46 µM (inactive). For the same molecule, the activity change, negative = inhibition is -0.14% (inactive) in [2], 7.26% (inactive) in [4] and 0.356% (inactive) in assay [13]. For the same molecule, the Potency entry in assay [3], in [8] and in assay [14] was “inactive” each time. In addition, in assay [5], the activity, negative = inhibition was -2.84% (inactive). The values for the max response in [13] (setting [16]) and in assay [13] (setting [17]) were 15.3% and 17.7%, respectively.
In the case of `COc1ccccc1-c1ccc2ncnc(N(C)C)c2c1`, the Potency is > 11.4 µM (inactive) in assay [1]; 1.26 µM (active) in assay [3]; > 46 µM (inactive) in assay [6]; > 46 µM (inactive) in assay [7]; 5.01 µM (active) in [9]; 0.501 µM (active) in [11]. Further, the results for the activity change, negative = inhibition in [2], in [4] and in assay [13] were -19.5% (inactive), -2.93% (inactive) and 4.68% (inactive), respectively. Further, in assay [5], the activity, negative = inhibition is -12.7% (inactive). The Potency result in assay [8], in assay [10] and in [15] was “inactive” in each case. Also, the molecule was called inactive in assay [12]. Further, the values for the max response in assay [13] (setting [16]) and in assay [13] (setting [17]) were -12.6% and -7.7%, respectively.
Turning to `N#Cc1cccc(-c2nc(Nc3ccncc3)c3ccccc3n2)c1`, the Potency in assay [1] was 2.09 µM (active); in assay [3], 0.631 µM (active); in assay [6], > 46 µM (inactive); in assay [7], > 46 µM (inactive). The activity change, negative = inhibition in assay [2] is -0.676% (inactive); in assay [4], -19.2% (inactive); in assay [13] it was 5.79% (inactive). Also, the activity, negative = inhibition in assay [5] is 8.07% (inactive). The Potency entry in assay [8], in assay [14], in assay [10] and in [15] was “inactive” throughout. The molecule was classed as inactive in [12]. Besides, the results for the max response in assay [13] (setting [16]) and in assay [13] (setting [17]) were 4.98% and 11.4%, respectively.
With `Cn1cccc1C(=O)N1CCC2(CCN(C(=O)Nc3ccccc3)CC2)CC1`, the Potency in assay [1] is > 11.4 µM (inactive); in assay [7], > 46 µM (inactive). Besides, the activity change, negative = inhibition in assay [2] is -3.67% (inactive); in [4] it was 5.41% (inactive); in assay [13], 5.15% (inactive). Further, the Potency entry in assay [3], in assay [8], in assay [14] and in assay [9] was “inactive” each time. Besides, in [5], the activity, negative = inhibition was -8.38% (inactive). The max response in assay [13] (setting [16]) was found to be 0.66%; in [13] (setting [17]), 6.81%.
In the case of `N#CCCn1c(=O)cnc2cnc(N3CCNCC3)nc21`, the Potency in [1] was > 11.4 µM (inactive); in [3], 12.6 µM (active); in assay [6], > 9.22 µM (inactive); in [7], > 46 µM (inactive). Besides, the activity change, negative = inhibition is -10.6% (inactive) in [2], 3.67% (inactive) in [4] and 4.17% (inactive) in [13]. In addition, the activity, negative = inhibition in assay [5] was -12.7% (inactive). The Potency entry in assay [8] and in assay [14] was “inactive” throughout. Further, the figures for the max response in [13] (setting [16]) and in assay [13] (setting [17]) were 14.3% and 19.4%, respectively.
